# In the library only some 3.3% were active in any assay of this set; here they are far more common.
# Rpn11 block: inhibitors of human proteasome Rpn11; human 26S proteasome, Ub4-pepOG fluorescence polarization; 20S core pre-blocked with epoxomicin; O00487; 360,000 compounds, 0.59% hits; AID 588493; inhibition, % at 20 µM;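 active = inhibition at 20 µM, scaled to each plate's controls, above about 33%, limit read from the data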
# Target sequence (O00487 whole entry, looked up): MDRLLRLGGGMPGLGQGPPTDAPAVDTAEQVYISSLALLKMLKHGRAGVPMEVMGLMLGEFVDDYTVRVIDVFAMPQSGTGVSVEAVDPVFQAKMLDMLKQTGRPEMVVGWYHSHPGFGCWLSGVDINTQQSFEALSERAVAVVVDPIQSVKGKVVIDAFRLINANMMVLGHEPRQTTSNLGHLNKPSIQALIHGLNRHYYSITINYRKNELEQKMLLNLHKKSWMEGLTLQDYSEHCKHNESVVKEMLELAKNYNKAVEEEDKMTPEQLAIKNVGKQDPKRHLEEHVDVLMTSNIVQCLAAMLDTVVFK
# TPT1 inhibitor: C. albicans TPT1 enzyme inhibition; recombinant caTPT1, FP RNA substrate dephosphorylation; inhibition, % at 5 µM; 300,000 compounds, 0.81% hits;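 active = inhibition above the mean of all tested compounds plus 3 SD, set per screening campaign, cut at about 24% in these data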;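 also: plate controls were DMSO alone for no effect and ferristatin control at 100 nM for full effect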
# NRP1-CendR mod: alters CendR peptide binding to human NRP-1. O14786. FAM-RPARPAR peptide binding to NRP-1, fluorescence polarization. inhibition, % at 25 µM. 360,000 compounds, 0.85% hits;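 active = inhibition or corrected inhibition above about 18%, plus a signal ratio from 0.5 to 1.5, limit read from the data, passing the limit was not always enough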
# HNF4A DNA FP: change in binding of human HNF4 alpha to DNA | P41235 | HNF4a-FITC DNA binding, fluorescence polarization, 1 h | activity change, % at 10 µM | 360,000 compounds, 0.3% hits; in the data active = activity change above about 30%, passing the limit was not always enough
# Fh CTSL1 inh: cathepsin L1 inhibition, PFM18AAP counter-screen; recombinant F. hepatica cathepsin L1, Z-Leu-Arg-MCA fluorescence; inhibition, % at 5.96 µM; 300,000 compounds, 0.49% hits;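 active = inhibition above the mean of all tested compounds plus 3 SD, set per screening campaign, cut at about 17% in these data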;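 also: 0% = plate median of test compound wells and 100% = 1 µM Z-Phe-Ala-diazomethylketone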
# PHOSPHO1 block: blocks human PHOSPHO1 phosphatase activity; Q8TCT1; recombinant PHOSPHO1, absorbance phosphatase assay; AID 1565; inhibition, % at 13.3 µM; 290,000 compounds, 1.1% hits; in the data active = inhibition above about 60%
# TPT1 inh confirm: confirmation of Candida albicans TPT1 inhibitors. AID 2149. inhibition, % at 5 µM. recombinant caTPT1, fluorescence polarization, RNase T1 coupled. 2,400 compounds, 74% hits. shares compounds with TPT1 inhibitor;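 active = inhibition above the primary screen limit, the mean inhibition of all tested compounds plus 3 SD, cut at about 25% in these data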
# RNase T1 counter: counter-screen for TPT1 inhibitors: inhibitors of Aspergillus oryzae RNase T1; RNase T1 cleavage, fluorescence polarization, 1536-well; 2,400 compounds, 83% hits; shares compounds with TPT1 inhibitor; inhibition, % at 5 µM;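 active = inhibition above the solvent-only control well mean plus 3 SD, limit set per screening run, cut at about 23% in these data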;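 also: plate controls were DMSO wells with enzyme for no effect and wells without RNase T1 for full effect; inhibitors block cleavage so intact labeled substrate keeps polarization high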
# Target sequence (P00651 whole entry, looked up): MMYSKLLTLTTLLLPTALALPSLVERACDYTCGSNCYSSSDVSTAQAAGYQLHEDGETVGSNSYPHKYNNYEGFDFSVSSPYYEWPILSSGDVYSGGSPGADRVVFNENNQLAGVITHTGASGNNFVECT
# Active calls of the source: *; nt = no result shown; + = active, no number.
SMILES,Rpn11 block,TPT1 inhibitor,NRP1-CendR mod,HNF4A DNA FP,Fh CTSL1 inh,PHOSPHO1 block,TPT1 inh confirm,RNase T1 counter
CCCC1=[N+](CC(=O)c2ccccc2)CCn2cccc21,7.1,86.4*,-11.6,-2.9,-1.8,1.8,8.1,14.2
COCCN=c1scc(-c2ccc3c(c2)NC(=O)CO3)n1/N=C(\C)c1ccc(O)cc1,23.3,26.5*,-18.9,3.9,6.7,6.1,10.4,17.9
Cc1cc(C(=O)Nc2ccc(N3CCCCC3)cc2)no1,1.7,2.1,7.3,-1.6,-0.4,32.7,nt,nt
Cc1cc(NC(=O)/C(C#N)=C/c2ccc(-c3ccc(SC(F)F)cc3)o2)n(-c2ccccc2)n1,nt,57.1*,-146.9,150.8,2.1,-6.0,56.7*,66.1*
CCN(C(=O)CSc1nnc2nc(C)cc(C)n12)c1ccccc1,2.5,0.4,-0.2,-2.7,2.1,52.7,nt,nt
COc1ccc(/C=N/NC(=O)c2ccc(O)cc2)cc1CN1CCCc2ccccc21,7.2,31.3*,-21.0,4.6,2.8,-3.5,39.9*,54.2*
Oc1c(C=NCc2ccc(F)cc2)[nH]c2ccc(Br)c(Cl)c12,nt,53.5*,nt,nt,-4.1,-43.0,97.3*,103.9*
CCN1C[C@@H]2[C@@H]3C(=O)N(C)C(=O)[C@@H]3[C@](CC)(C(=O)OC)N2C1=NC,-5.9,nt,-1.1,-0.9,nt,nt,nt,nt
O=c1nc(/C=C/c2ccc(-c3ccc(F)cc3)o2)cc(C(F)(F)F)[nH]1,nt,110.0*,nt,nt,5.7,0.9,105.9*,106.2*
CCCOC(=O)c1ccc(NC(=O)C(=O)NCC2CCCO2)cc1 (centres undefined),-9.8,-2.8,3.9,-2.2,0.6,-11.7,nt,nt
N#C/C(=C/c1ccc(N2CCOCC2)o1)c1ccc(Br)cc1,nt,+,130.9,111.9,15.4,47.3,170.7*,159.4*
O=C(c1ccc(CS(=O)Cc2ccccc2Cl)o1)N1CCN(C2CCCCC2)CC1 (centres undefined),-6.7,117.2*,-0.3,-2.1,2.2,24.2,7.2,4.4
COc1ccc(-n2ncc3c(=O)n(CC(=O)Nc4ccc5c(c4)OCCO5)cnc32)cc1,-8.8,-0.8,5.3,1.8,1.3,14.6,nt,nt
COc1ccccc1/C=C/C1=NC(=C\C=C/c2ccccc2)/C(=O)O1,30.2,73.5*,-91.1,-5.8,3.8,0.3,119.1*,122.4*
CC(=O)Oc1ccc(-c2nc3ccccc3c(=O)o2)cc1,0.7,-5.1,1.0,4.6,-13.1,nt,nt,nt
COc1cc(/C=C/C(=O)O)ccc1O,-0.8,-3.3,4.7,2.9,-1.6,nt,nt,nt
COc1cc(/C=C2\CC/C(=C\c3cc(OC)c(OC)c(OC)c3)C2=O)cc(OC)c1OC,12.4,39.0*,-51.2,-0.4,0.1,-3.9,48.3*,56.7*
COc1cc(O)c(C(CC(=O)N2CCCCC2)c2ccc(N(C)C)cc2)c(OC)c1 (centres undefined),4.1,nt,-4.9,0.0,nt,30.9,nt,nt
Cc1cc(Cl)ccc1Oc1ccc(C(N)=O)cc1[N+](=O)[O-],0.2,-2.1,-6.4,-1.5,2.3,-13.6,nt,nt
Cc1ccc(C(NC(=O)Nc2ccccn2)C(Cl)(Cl)Cl)cc1F (centres undefined),-8.9,3.2,2.2,-2.6,-0.8,31.0,nt,nt
NC(=O)N/N=C/c1cn(-c2ccccc2)nc1-c1cccnc1,nt,4.9,nt,nt,4.3,45.0,nt,nt
COC1=C/C(=C/c2c(N)n3c(nc2=O)sc2cc(S(C)(=O)=O)ccc23)C=CC1=O,nt,54.3*,-260.4,95.7*,3.6,-10.4,146.5*,143.0*
Oc1c(C=Nc2ccc(Cl)cn2)sc2ccccc12,5.1,30.9*,-14.3,0.0,-0.2,6.1,38.6*,49.2*
COc1cccc(NC(=O)Nc2cc(C)on2)c1,3.3,-1.4,4.9,-7.8,1.8,13.9,nt,nt
O=C(O)Cc1sc(Nc2ccc(F)cc2)nc1-c1cccs1,nt,68.2*,-86.5,23.4,-0.7,-122.7,48.6*,63.3*

# From PubChem BioAssay
